# Structures can show the parent of a compound that is named as a salt. ± gives the standard deviation of the averaged measurements.
# Test system: E. coli TESEC Alr+ wild-type control
# Experiment: growth (OD600 after 10 h); higher = more growth (less inhibition)
# Conditions: compound 0.1 mM; raw OD600 reference: median of DMSO wells 0.49, cell-free background 0.052
# Protocol: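 TESEC Mtb Alr E. coli (ΔaraC ΔtolC ΔentC Δalr ΔdadX, arabinose-inducible Mtb Alr) or the Alr+ wild-type control strain, grown in defined M9-fructose medium without D-alanine in 96-well plates with Prestwick library compounds at 0.1 mM and 1% DMSO. Low Alr induction is 0.1 µM arabinose and high induction is 10 mM arabinose.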
row,Compound,growth
1,CC(CCc1ccccc1)NC(C)C(O)c1ccc(O)cc1 (stereo not given) [Nylidrin],0.491 ± 0.052
2,COc1ccc(CN2CCNCC2)c(OC)c1OC [Trimetazidine dihydrochloride],0.584 ± 0.012
3,C=CCN1CC[C@]23c4c5ccc(O)c4O[C@H]2C(=O)CC[C@@]3(O)[C@H]1C5 [Naloxone hydrochloride],0.479 ± 0.016
4,CCN(C(C)=O)c1cccc(-c2ccnc3c(C#N)cnn23)c1 [Zaleplon],0.504 ± 0.065
5,C=C1C[C@@H]2[C@H](CC[C@]3(C)C(=O)CC[C@@H]23)[C@@]2(C)C=CC(=O)C=C12 [Exemestane],0.322 ± 0.0079
6,CC(C)C[C@H]1C(=O)N2CCC[C@H]2[C@]2(O)O[C@](NC(=O)[C@@H]3C=C4c5cccc6[nH]c(Br)c(c56)C[C@H]4N(C)C3)(C(C)C)C(=O)N12 [Bromocryptine mesylate],0.511 ± 0.046
7,C(#CCN1CCCC1)CN1CCCC1 [Tremorine dihydrochloride],0.696 ± 0.067
8,C[C@]12CC[C@@H]3c4ccc(OC(=O)N(CCCl)CCCl)cc4CC[C@H]3[C@@H]1CC[C@@H]2O [Estramustine],0.399 ± 0.008
9,C[N+]1(C)CCOC(O)(c2ccc(-c3ccc(C4(O)C[N+](C)(C)CCO4)cc3)cc2)C1 (stereo not given) [Hemicholinium bromide],0.559 ± 0.071
10,C[C@]12CC[C@H]3[C@@H](CCC4=CC(=O)CC[C@@H]43)[C@@H]1CC[C@@H]2O [Nandrolone],0.423 ± 0.015
11,CCC1(CC)C(=O)C=CNC1=O [Pyrithyldione],0.458 ± 0.024
12,CCC1(c2cccc(O)c2)CCCCN(C)C1 (stereo not given) [Meptazinol hydrochloride],0.643 ± 0.03
13,CN(C)C(=O)Oc1cccc([N+](C)(C)C)c1 [Neostigmine bromide],0.563 ± 0.068
14,NC(=O)OCCCc1ccccc1 [Phenprobamate],0.562 ± 0.087
15,C[C@]12CC[C@@H](O)C[C@@H]1CC[C@@H]1[C@@H]2CC[C@]2(C)C(=O)CC[C@@H]12 [Androsterone],0.291 ± 0.016
16,C[C@]12Cc3c[nH]nc3C[C@@H]1CC[C@@H]1[C@@H]2CC[C@@]2(C)[C@H]1CC[C@]2(C)O [Stanozolol],0.47 ± 0.038
17,COc1ccc2c(c1)[C@]13CCCC[C@@H]1[C@H](C2)N(C)CC3 [Dextromethorphan hydrobromide monohydrate],0.469 ± 0.03
18,CNC(=O)Oc1ccc2c(c1)[C@]1(C)CCN(C)[C@@H]1N2C [Eserine hemisulfate salt],0.423 ± 0.028
19,O=[N+]([O-])O[C@@H]1CO[C@H]2[C@@H]1OC[C@@H]2O [Isosorbide mononitrate],0.548 ± 0.053
20,C[C@]12CC[C@@H](O)C[C@H]1CC[C@@H]1[C@@H]2CC[C@]2(C)C(=O)CC[C@@H]12 [3-alpha-Hydroxy-5-beta-androstan-17-one],0.262 ± 0.011

row,Compound,growth
1,CC(C)(C)NCC(O)c1cc(Cl)c(N)c(Cl)c1 (stereo not given) [Clenbuterol hydrochloride],0.605 ± 0.12
2,"CN1CCC2(C)c3cc(O)ccc3N(C)C12 (single isomer, unassigned; (-)) [(-)-Eseroline fumarate salt]",0.577 ± 0.095
3,C[C@]12COC(=O)C[C@@H]1CC[C@@H]1[C@@H]2CC[C@@]2(C)[C@H]1CC[C@]2(C)O [Oxandrolone],0.435 ± 0.042
4,S=C(NC1CCCCC1)N1CCC(c2cnc[nH]2)CC1 [Thioperamide maleate],0.561 ± 0.066
5,CN[C@@H]1C[C@@H](c2ccc(Cl)c(Cl)c2)c2ccccc21 [Indatraline hydrochloride],0.0509 ± 0.0003
6,"CCC1(c2ccc(N)cc2)CCC(=O)NC1=O (stereo not given) [Glutethimide, para-amino]",0.445 ± 0.022
7,O=C(CCCN1CCC2(CC1)C(=O)NCN2c1ccccc1)c1ccc(F)cc1 [Spiperone],0.509 ± 0.042
8,N[C@@H]1C[C@H]1c1ccccc1 [Tranylcypromine hydrochloride],0.529 ± 0.055
9,COc1cccc(C2(O)CCCCC2CN(C)C)c1 (stereo not given) [Tramadol hydrochloride],0.476 ± 0.013
10,COc1ccc(CCN)cc1OC [Homoveratrylamine],0.563 ± 0.069
11,CN1C(=O)CCS(=O)(=O)C1c1ccc(Cl)cc1 (stereo not given) [Chlormezanone],0.615 ± 0.1
12,C[C@]12C/C(=C/O)C(=O)C[C@@H]1CC[C@@H]1[C@@H]2CC[C@@]2(C)[C@H]1CC[C@]2(C)O [Oxymetholone],0.462 ± 0.01
13,CN1[C@@H]2CC[C@H]1C[C@@H](OC(=O)C(CO)c1ccccc1)C2 (stereo not given in full) [Atropine sulfate monohydrate],0.418 ± 0.017
14,NCCc1c[nH]c2ccc(O)cc12 [Serotonin hydrochloride],0.475 ± 0.0089
15,CC(NC(C)(C)C)C(=O)c1cccc(Cl)c1 (stereo not given) [Bupropion hydrochloride],0.46 ± 0.026
16,C[C@@]12N[C@@H](Cc3ccccc31)c1ccccc12 [(-)-MK 801 hydrogen maleate],0.564 ± 0.017
17,O=P1(NCCCl)OCCCN1CCCl (stereo not given) [Ifosfamide],0.517 ± 0.077
18,CN1[C@@H]2CC[C@H]1C[C@@H](OC(=O)[C@H](CO)c1ccccc1)C2 [Hyoscyamine (L)],0.468 ± 0.045
19,O=P1(N(CCCl)CCCl)NCCCO1 (stereo not given) [Cyclophosphamide],0.57 ± 0.069
20,CCC1=C[C@H]2CN3CCc4c([nH]c5ccccc45)[C@](C(=O)OC)(C2)[C@H]13 [Catharanthine],0.4419 ± 0.0012

# Reference: the supplement of paper PMC9262897, “Low-cost anti-mycobacterial drug discovery using engineered E. coli” (Nature Communications, 2022)
